Results from PubChem BioAssay AID463173 (ICCB-Longwood Screening Facility, Harvard Medical School, 2010).
In all, about 52,000 compounds went through this assay and about 4,300 (8.3%) were called active. The sample holds actives, similar compounds and a random draw of the others, so the mix is not that of the screen. A number with no mark means an inactive call. Cut-off read from the data, not from the text of the source: active = survival mostly below about 52% (no sharp cut-off); inactive = mostly above about 56%.

test system: DeltatarO mutant; experiment: S. aureus survival, RN4220 and DeltatarO strains – OD600, teichoic acid synthesis inhibitors, primary screen (AID 463173); settings: S. aureus RN4220 wild type/DeltatarO growth, OD600, 18 h, hits give low values, screened at 18.75 µg/mL (by protocol)

Compound | survival
Cc1ccc(NC(=O)C2=CC(c3cccs3)=NS(=O)(=O)N2C)cc1 | 83%
Clc1ccc(Nc2nc(-c3ccccc3)c3cc(Cl)ccc3n2)cc1 | 54%
COc1ccc(OC)c(NC(=O)N2CC3CCCN3c3ccccc32)c1 (stereo unspecified) | 89%
O=C(CCC(=O)N1CC2CCCN2c2ccccc21)NCc1ccc(F)cc1 (stereo unspecified) | 0% (active)
CCOc1cc(C(=O)Nc2ccc3nc(N4CCN(C)CC4)cc(C)c3c2)cc(OCC)c1OCC | 137%
CCCc1nnc(NC(=O)c2cc(=O)c3cc(Cl)ccc3o2)s1 | 43% (active)
O=C(Nc1ccc(C(F)(F)F)cc1)C1CCC(CNS(=O)(=O)c2cccc3nsnc23)CC1 (stereo unspecified) | 49%
Cn1c(-n2cccc2)c(-c2c(-c3ccccc3)[nH]c3c2c(=O)[nH]c(=O)n3C)c(=O)[nH]c1=O | 60%
Cc1oc2ncnc(N3CCOCC3)c2c1C(=O)N1CCN(c2cccc(C(F)(F)F)c2)CC1 | -5% (active)
CCOC(=O)C1CCCN(C(=O)c2ccc3c(c2)sc2nc(-c4cccc(OC)c4)cn23)C1 (stereo unspecified) | 77%
COc1ccc(-c2nc3ccccc3o2)cc1NC(=O)COc1c(C)cc(Cl)cc1Cl | 67%
CC(=O)c1cccc(NC(=O)c2ccc3nc(Cc4ccccc4)oc3c2)c1 | 63%
CC1CCCCN1C(=O)CSc1c2c(nc3cc(Cl)ccc13)CCCC2 (stereo unspecified) | -6% (active)
CCc1cccc(C)c1NC(=O)Cn1cc2c(n1)CCCC2 | 99%
COc1cc([C@@H]2Nc3c(F)cccc3[C@@H]3C=CC[C@@H]32)cc(Br)c1OC | 55%
Cc1ccc(-n2nc(C)c(C(=O)NCCCN3CCN(c4ccc(F)cc4)CC3)c2-n2cccc2)cc1 | 92%
COc1ccc(OCCn2c(NC(=O)c3ccc(OC)cc3)nc3ccccc32)cc1 | -2% (active)
CCN(CC)CCn1c(-c2ccccc2)csc1=Nc1ccccc1 | 42% (active)
COc1ccc(C2CC(=O)c3c([nH]c(C(=O)OC4CCCCCC4)c3C)C2)cc1 (stereo unspecified) | 79%
COc1ccc(N2CCN(CCN3CCCCC3)CC2)cc1 | 83%
CCn1nc(C)c(CCN(C)C(=O)Nc2ccc(C)c(Cl)c2)c1C | 88%
Cc1cc(-c2ccccc2)nc2cc(C(N)=O)nn12 | 71%

Compound | survival
O=C(c1cc2cc3ccc(Cl)cc3nc2o1)N1CCN(c2cccc(Cl)c2)CC1 | 46% (active)
CC1=C(C(=O)Nc2ccccc2)C(c2ccncc2)n2nc(SCc3ccccc3Cl)nc2N1 (stereo unspecified) | 74%
COc1cccc(NC(=O)Cn2c(=O)oc3cc(S(=O)(=O)N4CCCCC4)ccc32)c1 | 112%
CCc1ccc(O)c(C(=O)c2cnc3cc(-c4ccc(C)cc4)nn3c2)c1 | 89%
Clc1ccc(CNc2ncnc3onc(-c4ccc(Cl)cc4)c23)cc1 | 133%
Cc1ccc2cccc(NC(=O)c3cccc4c(Cl)cccc34)c2n1 | 63%
CCOc1ccc(C(=O)N2CCC(c3ccncc3)CC2)cc1 | 94%
COC(=O)c1ccc(N2C(=O)c3ccc(N)cc3C2=O)cc1 | 73%
Cc1ccc(CSc2ncc(Cl)c(C(=O)NCc3ccccc3)n2)cc1 | 79%
CCN1CCN(CCCNC(=O)c2ccc3nc(Cc4ccccc4)oc3c2)CC1 | 105%
CC(=O)c1ccc(NC(=O)c2nc(-c3ccccc3)n(-c3ccccc3)n2)cc1 | 87%
O=C(Cn1c(=O)nc(-c2ccccc2)c2cc(Cl)ccc21)NCc1ccccc1 | 83%
COc1ccc(C)cc1NC(=O)COc1cc(=O)n(C)c2ccccc12 | 90%
Cc1nc2nncn2c(N2CCN(c3ccccc3)CC2)c1C | 83%
O=C(Oc1ccc(Cl)cc1)c1cc(-c2ccc3c(c2)OCCO3)on1 | 116%
CCc1ccc(Sc2cc(C(=O)O)c3ccccc3n2)cc1 | 78%
CCOc1cccc2sc(NC(=O)c3ccc(S(=O)(=O)N4CCCCC4)cc3)nc12 | 94%
COc1ccc(OCc2nc3ccccc3n2C(C)c2ccccc2)cc1 (stereo unspecified) | -15% (active)
O=C(Nc1ccc2oc(-c3ccc(Br)cc3)nc2c1)c1cc2ccccc2o1 | 55%
Cc1ccc2c(=O)c(C(=O)c3cccc(Cl)c3)cn(CC(=O)Nc3ccc4c(c3)OCCO4)c2n1 | 80%
COc1cccc(C2C(C(=O)Nc3ccc(C)cc3C)=C(C)Nc3c(C(=O)Nc4cccc(C)c4)cnn32)c1OC (stereo unspecified) | 94%
CCCNC(=O)c1cnc2c(-c3ccc(OCC)c(OCC)c3)c(C)nn2c1-c1ccccc1 | 92%

Compound | survival
CCOC(=O)C1CCN(C(=O)c2ccc3c(=O)n4nc(Nc5cc(C)ccc5C)sc4nc3c2)CC1 | 84%
Cc1cc(NC(=O)CCCn2c(C)c3cnn(-c4ccccc4)c(=O)c3c2C)ccc1Br | 71%
Nn1c(SCCC(=O)O)nnc1-c1ccccc1 | 83%
Cc1cccc(-n2ncc3c(N4CCCCCC4)ncnc32)c1 | 92%
CCN(CC)c1nc(-c2ccccc2Cl)c2cc(Br)ccc2n1 | 55%
CCCNC(=O)c1c(NC(=O)c2ccccc2)sc2c1CCC(C(C)(C)C)C2 (stereo unspecified) | 9% (active)
COc1ccc(CN2CCCN(CC(=O)Nc3ccc4c(c3)OCCO4)S2(=O)=O)cc1 | 74%
COc1cccc(OC)c1C(=O)Nc1cccc(-c2cn3ccsc3n2)c1 | 82%
CCc1nnc(NC(=O)C(=O)c2cc(C)n(-c3ccccc3)c2C)s1 | 77%
O=C(NC1CC(=O)N(c2ccccc2)C1)c1cc2ccccc2o1 (stereo unspecified) | 89%
COc1cc(-c2ccno2)ccc1S(=O)(=O)N1CCN(c2cccc(Cl)c2)CC1 | -1% (active)
Cc1ccc(C=N/C(=N\NC(=O)c2ccccc2)c2ccccc2)o1 | 94%
Cc1ccc(CNC(=O)CSc2ncc(S(=O)(=O)c3ccc(C)c(Cl)c3)c(=O)[nH]2)cc1 | 77%
CCc1ccc(C(=O)c2cn(CC(=O)Nc3ccc4c(c3)OCCO4)c3ccc(C)cc3c2=O)cc1 | 57% (active)
CCOC(=O)C(C)Sc1nc(-c2ccccc2Cl)cc(-c2ccccc2)c1C#N (stereo unspecified) | 64%
C#CCn1c(C2CC(=O)N(c3ccc(OC)cc3)C2)nc2ccccc21 (stereo unspecified) | 78%
CCN1CC=C2C(C1)C(c1ccc(Cl)s1)C(C#N)=C(N)C2(C#N)C#N (stereo unspecified) | 105%
O=C(CC1(O)C(=O)N(Cc2ccccc2)c2ccc(Br)cc21)c1ccccc1 (stereo unspecified) | 99%
CCCN(C(=O)c1cc2c(s1)-c1c(C)cccc1OC2)c1ccc(OCC)cc1 | 98%
COc1ccccc1C(=O)n1nc(-c2ccco2)nc1NCc1ccc(Cl)cc1 | 54%
COc1ccc2c(c1)Cc1sc(NC(=O)c3cccc(C)c3)nc1-2 | 18% (active)
CCS(=O)(=O)c1ncc(N(Cc2ccccc2)Cc2ccco2)c(C(=O)Nc2ccccc2C)n1 | 45% (active)

Compound | survival
CCS(=O)(=O)N1CCc2cc(C(=O)Nc3cc(Cl)ccc3C)ccc21 | 72%
COc1ccc(C)cc1NS(=O)(=O)c1ccc2c3c(cccc13)C(=O)N2 | 58%
CC(C)CNCC1OCc2ccccc2CO1 | 98%
CCOC(=O)c1cc2c(=O)n3ccccc3nc2n(CCOC)c1=NC(=O)c1c(-c2ccccc2Cl)noc1C | 180%
CCOCCn1ccc2c(OCC(=O)Nc3ccc(C(N)=O)cc3)cccc2c1=O | 37% (active)
COc1ccc(N2CC(NC(=O)/C=C\c3ccc(OC)c(OC)c3)CC2=O)cc1 (stereo unspecified) | 55%
CCOC(=O)c1c(NC(=O)/C=C/c2ccc(OC)c(OC)c2)sc(C(C)=O)c1C | 118%
CCc1ccc(Nc2ncnc3sc4c(c23)CCCC4)cc1 | 72%
COc1ccc(NS(=O)(=O)c2ccc3c(c2)CCN3C(=O)C2CC2)cc1OC | 86%
CSc1ncc(C(=O)NCc2ccc(C)cc2)c(-c2ccccc2)n1 | 0% (active)
N#CC(C#N)=CC1=C(N2CCCC2)CCCC1 | 89%
CCOC(=O)c1scc(-c2ccccc2)c1S(=O)(=O)Nc1cc(OC)cc(OC)c1 | 89%
Cc1ccc(S(=O)(=O)N2CCN(C(=O)c3c(C)nn(-c4ccccc4)c3Cl)CC2)cc1 | 63%
O=C(Nc1nc2ccc(Cl)cc2s1)c1cc(=O)c2ccccc2o1 | 32% (active)
C=Cc1ccc(Cn2c(C(=O)O)c(CNCCc3ccccc3)c3ccc(C)cc32)cc1 | 92%
O=C(CCCn1c(=O)c2cccn2c2cccnc21)NCc1ccccc1Br | 130%
Cc1ccc(S(=O)(=O)N2CC=C(c3c(C)n(CC(=O)N4CCCC4)c4ccccc34)CC2)cc1C | 72%
Cc1ccc(C)c(CN2C(=O)c3ccccc3S(=O)(=O)c3ccc(C(=O)Nc4ccccc4C(F)(F)F)cc32)c1 | 84%
CC(C)c1ccc(C2c3c(-c4ccccc4O)n[nH]c3C(=O)N2CCc2ccccc2)cc1 (stereo unspecified) | 50%
CCS(=O)(=O)N1CCc2cc(C(=O)Nc3cc(OC)c(Cl)cc3OC)ccc21 | 43% (active)
